# Results as given in PubChem BioAssay AID504545 (Broad Institute, 2011).
# Results with a measured potency or affinity are listed apart. Inconclusive results are not listed. Activity calls are given as the source filed them. No rule for the calls is given here.
# Molecular target: Cyclin-dependent kinase 5 activator 1 (Homo sapiens) + Cyclin-dependent kinase 5 (Homo sapiens) (UniProt Q15078+Q00535)
# Experiment: blockade of human CDK5 activity – biochemical, cherry-picked samples, set 2, dose response (AID 504545)
# Conditions: CDK5/p35 kinase activity, biochemical plate reader; series mostly up to 30 µM
# Cyclin-dependent kinase 5 activator 1 (Homo sapiens) + Cyclin-dependent kinase 5 (Homo sapiens), sequence (Q00535 whole entry, looked up): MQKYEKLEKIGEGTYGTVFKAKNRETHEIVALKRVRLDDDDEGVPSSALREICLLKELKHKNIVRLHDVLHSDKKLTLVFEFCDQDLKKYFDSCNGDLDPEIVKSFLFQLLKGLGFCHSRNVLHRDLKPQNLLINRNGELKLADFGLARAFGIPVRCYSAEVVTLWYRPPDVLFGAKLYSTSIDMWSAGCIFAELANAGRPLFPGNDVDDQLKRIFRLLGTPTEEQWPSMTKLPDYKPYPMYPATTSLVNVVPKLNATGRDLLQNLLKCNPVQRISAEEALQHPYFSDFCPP
# Cyclin-dependent kinase 5 activator 1 (Homo sapiens) + Cyclin-dependent kinase 5 (Homo sapiens), sequence (Q15078 whole entry, looked up): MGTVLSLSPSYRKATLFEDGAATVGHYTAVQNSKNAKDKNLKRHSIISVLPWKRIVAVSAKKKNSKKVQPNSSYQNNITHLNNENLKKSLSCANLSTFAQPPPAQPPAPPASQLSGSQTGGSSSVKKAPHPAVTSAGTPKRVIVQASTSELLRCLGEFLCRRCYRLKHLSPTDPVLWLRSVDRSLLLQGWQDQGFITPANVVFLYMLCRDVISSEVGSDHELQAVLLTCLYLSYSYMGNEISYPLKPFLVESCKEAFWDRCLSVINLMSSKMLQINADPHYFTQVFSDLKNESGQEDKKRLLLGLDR
row,SMILES,outcome
1,CCc1cc(C(=O)c2ccc(OC)cc2)c(N)s1,inactive
2,CN(C)N1C(N)=C(C#N)C(c2cccs2)C2=C1CCCC2=O (stereo not drawn),inactive
3,Cc1ccc2[nH]c(C(F)(F)F)cc(=O)c2c1,inactive
4,COc1cc(OC)c(C(=O)N2CCN(c3ccccn3)CC2)cc1OC,inactive
5,COc1ccc(Nc2nc(N)c(C(=O)c3ccc(F)cc3)s2)cc1,inactive
6,CC(C)=CCNc1ncnc2c1c(C#N)cn2C1OC(CO)C(O)C1O (stereo not drawn),inactive
7,CC(C)n1cnc2c(NCc3ccc(S(N)(=O)=O)cc3)nc(NCc3ccc(S(N)(=O)=O)cc3)nc21,inactive
8,CCOc1cc(C(=O)N2CCN(c3ccccn3)CC2)cc(OCC)c1OCC,inactive
9,Cc1cccc(/N=C/c2c(O)ccc3oc4c(c23)CCCC4)n1,inactive
10,O=C(O)CCC(=O)NCCn1c(-c2ccccc2)csc1=Nc1ccccc1,inactive
11,O=C(NNC(=O)c1ccccn1)c1ccc(OC(F)F)cc1,inactive
12,COc1cccc(OC)c1C(=O)N1CCN(c2ccccn2)CC1,inactive
13,COc1ccc(Nc2nccc(-c3ccc([N+](=O)[O-])cc3)n2)cc1,inactive
14,O=C(c1ccc2c(c1)OCO2)N1CCN(c2ccccn2)CC1,inactive
15,CCN1C(=O)/C(=C2/Sc3ccc(OC)cc3N2C)SC1=Nc1cccc(O)c1,inactive
16,O=C(c1ccc(F)cc1)c1cnc(Nc2ccccc2)s1,inactive
17,Cc1ccc(Nc2nc(NCCO)nc3c2cnn3C)cc1Cl,inactive
18,O=C(O)c1ccc(/C=N/Nc2ncc(C(F)(F)F)cc2Cl)cc1,inactive
19,COc1ccccc1C(=O)N1CCN(c2ccccn2)CC1,inactive
20,Nc1ncnc2c1ncn2C1OC(CO)C(O)C1O (stereo not drawn),inactive
21,COc1ccc2oc(C(=O)NCCC(C)C)c(C)c2c1,inactive
22,O=C(c1ccc2c(c1)OCCO2)N1CCN(c2ccccn2)CC1,inactive
23,CC(C)[C@H](CO)N(Cc1cccc(F)c1)c1nc(Nc2cccc(Cl)c2)c2ncn(C(C)C)c2n1,inactive
24,Oc1cccc(C=NNc2ccccn2)c1,inactive
25,Oc1ccc(/C=N/Nc2cccc(Cl)n2)c(O)c1,inactive
26,Clc1cnc(N/N=C/c2ccncc2)c(Cl)c1,inactive
27,CC(C)C[C@H](CO)Nc1nc(N(C)c2cccc(Cl)c2)c2ncn(C(C)C)c2n1,inactive
28,O=C(NNC(=O)c1ccco1)c1ccccc1,inactive
